PubChem BioAssay (NCI)
Where “and” joins values, the source holds several entries; their conditions need not be identical. Equal values may be shown once. This is part of a sample that, as a whole, favours compounds with a hit. Of some 83,000 tested, about 20% had one in any assay.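 Values shown are percent growth following 48 h exposure of cells in 96-well plates to a single concentration of compound; below 10 was considered active.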 Calls of active or inactive are those of the source. Where a SMILES comes first, the peptide text is derived from it.

test system: NCI-H322M lung; assay: NCI-60 one-dose screen, 48 h (100 = growth as untreated, 0 = no growth, -100 = all killed); conditions: 10 µM unless noted
Method: Growth inhibition of the NCI-H322M human Non-Small Cell Lung tumor cell line is measured as a screen for anti-cancer activity. Cells are grown in 96 well plates and exposed to the test compound for 48 hours. Compounds are tested at a single concentration, which is 10^-5 M for most compounds. The reported endpoint is percent growth (GI% or GIPRCNT), where numbers from 0 - 100% represent growth inhibition, and numbers from -100% - 0 represent cell death. For example, a value of 40 represents 60% growth inhibition. A value of 0 means no net growth occurred over the course of the experiment. A value of -40 indicates 40% of cells at the beginning of the experiment died by the end of the experiment. A value of -100 means all cells are dead at the end of the experiment.
NCI-60 Human Tumor Cell Lines Screen was performed using the standard one-dose NCI protocol, which is described in more detail at https://dtp.cancer.gov/discovery_development/nci-60/default.htm.
Compounds with GIPRCNT values below 10 were considered active. Activity score was based on GIPRCNT using the following formula: […]
Score is 0 for GIPRCNT values of 100 or above, 50 for GIPRCNT values of 0, and 100 for GIPRCNT values of -100.

| Compound | growth |
| --- | --- |
| Cc1ccc(S(=O)(=O)c2ccccc2)cc1 | 57.1% (inactive) |
| CC1CCC2(OC1)OC1CC3C4CC=C5CC(O)CCC5(C)C4CCC3(C)C1C2C (stereo not given) | 113% (inactive) |
| OC1COC(OCc2ccccc2)C(O)C1O (stereo not given) | 90.6% (inactive) |
| CCc1cc(C)cc(O)c1 | 105% (inactive) |
| COc1ccc2cc1Oc1ccc(cc1)C[C@H]1c3cc(c(OC)cc3CCN1C)Oc1c(OC)c(OC)cc3c1[C@H](C2)N(C)CC3 | 52.6% (inactive) |
| O=C(O)/C=C\C(=O)Nc1cccc2ccccc12 | 105% (inactive) and 117% (inactive) |
| NC(Cc1ccccc1)C(=O)NC(Cc1ccccc1)C(=O)O (stereo not drawn) (H-Phe-Phe-OH; configuration not given here) | 94.6% (inactive) and 100% (inactive) |
| O=C(/C=C/c1ccccc1)c1ccccc1 | 115% (inactive) |
| CN(C)CC1CCCCCC(CN(C)C)C1=O (stereo not given) | 116% (inactive) |
| C#CCOC(=O)Nc1ccccc1 | 106% (inactive) |
| Cc1cc(-c2ccc(N=Nc3ccc4c(S(=O)(=O)O)cc(S(=O)(=O)O)c(N)c4c3O)c(C)c2)ccc1N=Nc1ccc2c(S(=O)(=O)O)cc(S(=O)(=O)O)c(N)c2c1O | 119% (inactive) |
| O=C1CSC2=NCCN12 | 102% (inactive) and 94.5% (inactive) |
| Nc1cc(N)c(N)cc1N | 107% (inactive) |
| CC(=O)OCC1OC(OC(C)=O)C(OC(C)=O)C(OC(C)=O)C1OC(C)=O (stereo not given) | 111% (inactive) and 101% (inactive) |
| C/C(=C\c1ccccc1)c1ccccn1 | 96.8% (inactive) |
| CC(=O)OC(C)C(=O)NCC(C)O (stereo not given) | 90.7% (inactive) |
| CCN(CCNS(C)(=O)=O)c1ccc(N)c(C)c1 | 95.1% (inactive) and 120% (inactive) |
| CN1CNC(=O)NC1 | 120% (inactive) and 92.3% (inactive) |
| c1ccc2c(c1)OC1OC2Oc2ccccc21 | 104% (inactive) |
| NC(Cc1c[nH]c2ccccc12)C(=O)O (stereo not given) | 98.8% (inactive) and 111% (inactive) |

| Compound | growth |
| --- | --- |
| CCCCNc1ccc(Nc2ccccc2)cc1 | 98.3% (inactive) |
| N#CC(C#N)N=Nc1ccc(Cl)cc1 | 93.2% (inactive) |
| CCCCCCCCCCCCCCCc1ccc(N)c(OC2OC(CO)C(O)C(O)C2O)c1 (stereo not given) | 77.1% (inactive) |
| CCCCCCCCCCCCCCCCC(C(=O)O)C(O)(CC(=O)O)C(=O)O (stereo not given) | 120% (inactive) and 20% (inactive) |
| c1ccc(CNCCNCc2ccccc2)cc1 | 106% (inactive) |
| Cc1cc(-c2cc(C)c(O)c(C)c2)cc(C)c1O | 93.7% (inactive) |
| CC(=O)NCC(=O)c1ccc([N+](=O)[O-])cc1 | 103% (inactive) |
| CC1=C/C(O)CC(=O)Cc2nc(co2)C(=O)N2CCC=C2C(=O)OC(C(C)C)C(C)/C=C\C(=O)NC/C=C\1 (stereo not given) | 102% (inactive) |
| O=C(CO)C(O)C(O)C(O)C(O)CO (stereo not given) | 107% (inactive) and 105% (inactive) |
| O=[N+]([O-])c1cccc(SSc2cccc([N+](=O)[O-])c2)c1 | 116% (inactive) |
| O=C1OC(c2ccccc2)=N/C1=C\c1ccccc1 | 96.2% (inactive) |
| O=C(Cc1ccccc1)c1ccc(O)c(Cl)c1 | 80% (inactive) |
| O=C1OC(C(O)C(O)CO)C(O)=C1O (stereo not given) | 111% (inactive) and 97.3% (inactive) |
| O=C(O)CCCl | 102% (inactive) |
| CC(C)(O)C(=O)O | 98.6% (inactive) |
| O=C1c2c(O)ccc(O)c2C(=O)c2c(NCCNCCO)ccc(NCCNCCO)c21 | -29.2% (active) and -9.24% (active) |
| CC1CCC(C(C)C)C(NNC(N)=O)C1 (stereo not given) | 102% (inactive) |
| O=C1C=C(Nc2ccccc2)c2ccccc2C1=O | 88.3% (inactive) and 98.1% (inactive) |
| CC[C@H](CC[C@@H](C)[C@H]1CC[C@H]2[C@@H]3CC=C4C[C@@H](O)CC[C@]4(C)[C@H]3CC[C@]12C)C(C)C | 92.6% (inactive) and 103% (inactive) |
| CC(C)NC(=O)N/C=C(\C#N)C(N)=O | 99.5% (inactive) |
